The campaign covered roughly 52,000 compounds. About 4,300 (8.3%) were called active. The sample as a whole holds a higher share of actives than the screen did. Values without a mark were called inactive. Cut-off read from the data, not from the text of the source: active = survival mostly below about 52% (no sharp cut-off); inactive = mostly above about 56%.
test system: DeltatarO mutant; assay: S. aureus survival, RN4220 and DeltatarO strains – OD600, teichoic acid synthesis inhibitors, primary screen (AID 463173); settings: S. aureus RN4220 wild type/DeltatarO growth, OD600, 18 h, hits give low values, screened at 18.75 µg/mL (by protocol)

| SMILES | survival |
| --- | --- |
| COc1ccc2c(c1)sc1ncc(C(=O)NCc3ccccc3F)c(=O)n12 | 101% |
| COc1ccccc1NC(=O)C1=C(C)Nc2nc(SC)nn2C1c1ccccc1Cl (stereo not drawn) | 87% |
| Cc1ccc(Cl)cc1N1CCN(C(=O)c2cc3c(=O)n(C)c4ccccc4c3s2)CC1 | 56% |
| CCOC(=O)c1[nH]c(C)c(C(=O)NCc2ccc(F)cc2)c1C | 79% |
| Cc1cc(NC(=O)N2CC=C(c3c[nH]c4ccccc34)CC2)ccc1Br | 81% |
| CCc1[nH]nc2c1C(c1ccc(F)c(Oc3ccccc3)c1)C(C#N)=C(N)O2 (stereo not drawn) | 80% |
| CCn1c(N2CCN(C(=O)Nc3ccc(Cl)c(C(F)(F)F)c3)CC2)nc2ccccc21 | 0% (active) |
| CCOc1ccc(CCNC(=O)CSCc2nc(-c3cccc(C)c3)oc2C)cc1OCC | 82% |
| CCc1ccccc1Nc1sc(C(=O)c2cccc(OC)c2)c(N)c1S(=O)(=O)c1ccccc1 | 72% |
| O=C(Nc1ccc(N2CCOCC2)c(C(=O)O)c1)c1ccc(Br)cc1 | 8% (active) |
| COc1ccc(OCc2ccc(-c3nc(C#N)c(N4CCC(C)CC4)o3)o2)cc1 | 54% |
| Cc1ccc2nc(NC(=O)c3ccc(S(=O)(=O)N4CCC(C)CC4)cc3)sc2c1 | 93% |
| CCOC(=O)c1c(NC(=O)COc2ccc(Cl)cc2C)sc2c1CCCCC2 | 75% |
| CCOc1ccc(/C=C(\C#N)C(=O)NCc2ccco2)cc1OC | 113% |
| COc1cccc(N2CCN(Cc3cc(=O)oc4cc(C)ccc34)CC2)c1 | 70% |
| Cc1cc(NC(=O)CCNS(=O)(=O)c2cccc3nsnc23)ccc1Br | 102% |
| O=C(NCc1ccccc1)c1ccc2c(c1)sc1nc(-c3ccc(F)cc3)cn12 | 101% |
| COc1ccc(CCNC(=O)CCc2c(C)nc3c(c(C)nn3-c3ccc(C)c(C)c3)c2C)cc1OC | 57% |
| Cc1ccc(CNC(=O)C2CCN(S(=O)(=O)c3cn(C)cn3)CC2)cc1 | 115% |
| COc1cccc(CSc2nnc(-c3ccc(F)cc3)o2)c1 | 90% |
| CC(C)c1ccc2oc(-c3cccc(NC(=O)c4ccc5c(c4)OCCO5)c3)nc2c1 | 28% (active) |
| COc1ccc(C(=O)c2oc3ccccc3c2NC(=O)c2cc(=O)c3ccc(C)cc3o2)cc1Cl | 44% (active) |

| SMILES | survival |
| --- | --- |
| CC(C)CCNC(=O)C1CCN(C(=O)c2cc3sccc3n2Cc2ccc(Cl)cc2)CC1 | 40% (active) |
| CC1CC(C)CN(C(=O)c2ccc(Cl)cc2)C1 (stereo not drawn) | 96% |
| Cn1c(-c2cccc(Br)c2)cnc1NCc1cccc(F)c1 | 28% (active) |
| CCC1CN(C(=O)N2CCC(C(=O)NCCN(CC)CC)CC2)c2cc(C)ccc2O1 (stereo not drawn) | 94% |
| CCn1c(=O)c2sccc2n2c(CCC(=O)N3CCN(c4ccc(C(C)=O)cc4)CC3)nnc12 | 65% |
| O=C(Nc1ccc2nn(-c3ccccc3)nc2c1)c1ccc(-c2cccc(Cl)c2)o1 | 105% |
| Cc1ccc(C)c(N2CCN(S(=O)(=O)c3c(C)nc4sccn4c3=O)CC2)c1 | 92% |
| Cc1ccc(-c2nnn3c2nc(NCC(C)c2ccccc2)c2ccccc23)cc1 (stereo not drawn) | 91% |
| COc1ccc(-c2nc(CSCC(=O)N3CCN(c4ccc(OC)cc4)CC3)c(C)o2)cc1 | 77% |
| CCOC(=O)c1sc(NC(=O)C2c3ccccc3Oc3ccccc32)c(C(=O)OCC)c1C | 124% |
| CC(C)CC(=O)Nc1nnc(S(=O)(=O)N2CCc3ccccc32)s1 | 74% |
| O=C(NCc1ccc(Cl)cc1)c1cc2ccc3cccnc3c2[nH]1 | 58% |
| O=C(CSc1nnc(-c2ccc(Cl)cc2)o1)Nc1ccc(F)cc1 | 69% |
| COc1ccc(NC(=O)Cn2c(SCc3ccc(C)cc3)nc3cccnc32)c(OC)c1 | 82% |
| Cc1cccc(C)c1NC(=O)Cn1cc(C(=O)C2CC2)c2ccccc21 | 67% |
| O=C(COc1ccccc1F)Nc1ccc(-c2nc3ccccc3s2)cc1 | 67% |
| CCN(CC)C(=O)Cn1c(=O)sc2ccccc21 | 85% |
| Cc1cccc(C)c1OCCSc1nc2ccccc2n1CC(=O)O | 83% |
| Cc1ccc(C(=O)c2oc3ccccc3c2NC(=O)Cc2ccccc2)cc1 | 50% |
| CCCc1cnc2c(c1SCC(=O)Nc1ccc([N+](=O)[O-])cc1)c(=O)n(C)c(=O)n2C | 66% |
| Cc1ccc(OCC(=O)Nc2cccc(-c3nc4ccccc4s3)c2)cc1 | 47% (active) |
| CC1CCN(C(=O)Cn2cc(SCC(=O)Nc3ccccc3)c3ccccc32)CC1 | 67% |

| SMILES | survival |
| --- | --- |
| COCCn1c(SCC(=O)Nc2ccc(F)c(Cl)c2)nc2c(oc3ccccc32)c1=O | 44% (active) |
| COc1ccc(NC(=O)Cn2c(=O)n(Cc3nc(-c4ccccc4)no3)c(=O)c3cc4c(cc32)OCO4)c(OC)c1 | 94% |
| Cc1ccc(NC(=O)c2cc(-c3ccc(Br)s3)nc3ccccc23)cc1F | 59% |
| CCOc1ccc(-n2cc(C(=O)Nc3ccccc3OCC)c3cc(OC)c(OC)cc3c2=O)cc1 | 61% |
| Cc1ccc2c(=O)cc(C(=O)Nc3ccc(S(=O)(=O)Nc4nc(C)cc(C)n4)cc3)oc2c1 | 78% |
| CN(C)c1ccc(CNC(=O)c2cnc3sc(N4CCOCC4)nn3c2=O)cc1 | 85% |
| COc1ccccc1NC(=O)COc1ccc(-c2nn(C)c(=O)c3ccccc23)cc1 | 37% (active) |
| CCC(C(=O)Nc1cc(OC)ccc1OC)n1c(C)c2cnn(-c3ccccc3)c(=O)c2c1C (stereo not drawn) | 107% |
| CCCCN1CC(c2nc3ccccc3n2CCCCOc2ccccc2C)CC1=O (stereo not drawn) | 34% (active) |
| Cc1ccc(S(=O)(=O)N(Cc2nc(-c3cccc(C)c3)no2)C2CCCCC2)cc1 | 46% (active) |
| Cc1ccccc1CNC(=O)CN1C(=O)CSc2ccc(S(=O)(=O)N(C)C)cc21 | 78% |
| Cc1ccc(NC(=O)CCc2nc3cccnc3n2-c2ccccc2)cc1Cl | 64% |
| Cn1cnc(S(=O)(=O)N2CCCC(C(=O)NCc3ccc(F)cc3)C2)c1 (stereo not drawn) | 55% |
| CC(C)(C)OC(=O)N1CCC(c2nnc(SCc3ccccc3)o2)CC1 | 96% |
| Cc1cc(C)cc(NC(=O)C2CCCN(S(=O)(=O)c3cccc4nsnc34)C2)c1 (stereo not drawn) | 105% |
| O=C(Cc1ccccc1)Nc1nnc2n1CCS2 | 71% |
| COC(=O)C1CCN(S(=O)(=O)c2cc3c4c(c2)C(C)C(=O)N4CCC3)CC1 (stereo not drawn) | 99% |
| Cc1cccc(C)c1NC(=O)CN(C)S(=O)(=O)c1ccc2c(c1)n(C)c(=O)c(=O)n2C | 89% |
| CCCS(=O)(=O)N1CCN(Cc2ccc(OC)c(OCC)c2)CC1 | 97% |
| CCOc1ccc(C(=O)Nc2ccc(-c3nc4cc(CC)ccc4o3)cc2)cc1 | 61% |
| Cn1cnc(S(=O)(=O)N2CCC(C(=O)N3CCN(c4ccc(Cl)cc4)CC3)CC2)c1 | 37% (active) |
| C=Cn1c(=N)n(C)c2ccccc21 | 70% |

| SMILES | survival |
| --- | --- |
| COc1ccccc1NC(=O)C1=C(C)NC(=S)NC1C (stereo not drawn) | 86% |
| COc1ccc(-c2nc(SCC(=O)Nc3ccccc3)c(-c3ccc(F)cc3)[nH]2)cc1OC | 49% |
| O=C(CN(Cc1ccccc1)C(=O)Cn1nnc(-c2ccc(F)cc2)n1)NC1CCCC1 | 70% |
| COc1ccccc1-c1cc(C(=O)Nc2c(C)nn(Cc3ccc(Cl)cc3)c2C)no1 | 29% (active) |
| Cc1cc(NC(=O)Cc2ccccc2)cc(-c2nc3ccccc3o2)c1O | 79% |
| CN(Cc1ccccc1)C(=O)CSc1c2c(nc3ccc(Cl)cc13)CCCC2 | 0% (active) |
| CC(C)CN1CCc2nc(N3CCN(C)CC3)ncc2C1 | 83% |
| CCc1cccc(NC(=O)Cn2nc(-c3cc(C)ccc3C)ccc2=O)c1 | 34% (active) |
| CC(=O)Nc1ccc(S(=O)(=O)Nc2ccc(-c3cn4c(C)csc4n3)cc2)cc1 | 89% |
| Cc1ccc(CNC(=O)CCN2C(=O)C(C)Oc3ccc(C)cc32)cc1 (stereo not drawn) | 128% |
| Cc1nn(CCCC(=O)NCc2ccccc2)c(=O)c2cc3sccc3n12 | 76% |
| COc1ccc(CCNc2oc(COc3ccc(Cl)cc3)nc2C#N)cc1OC | 74% |
| CCNc1sc(S(C)(=O)=O)nc1S(=O)(=O)c1ccc(C)cc1 | 125% |
| CCOc1ccccc1C(=O)Nc1cccc2ccc(C)nc12 | 68% |
| CCc1ccc(Cn2c(CNS(=O)(=O)c3ccc([N+](=O)[O-])cc3)nc3cccnc32)cc1 | 8% (active) |
| Cc1ccc2c(c1)N(CC(=O)OCC(=O)NCc1ccccc1)C(=O)CO2 | 81% |
| CCc1ccccc1NC(=O)CN1CCCN(Cc2cc(C)ccc2C)S1(=O)=O | 94% |
| Cc1ccc2nc(-c3cccc(NC(=O)c4ccc(Br)o4)c3)oc2c1 | 15% (active) |
| Cc1ccc(S(=O)(=O)N2CCc3cc(C(=O)NCCc4ccccc4)ccc32)cc1 | 104% |
| COc1ccccc1NC(=O)CSc1ccc(-c2sc(C)nc2C)nn1 | 92% |
| O=C(NCC(c1cccnc1)N1CCc2ccccc21)c1cccc(C(F)(F)F)c1 (stereo not drawn) | 45% (active) |
| Cc1ccc2oc(-c3ccccc3C)nc2c1 | 105% |
